The values below come from article PMC5540273 (PLoS ONE, 2017).

Structures are written as SMILES.

Test systems include EPHA2; EPHA3; EPHA4; EPHA5; EPHA6; EPHA7; EPHA8; EPHB1; EPHB2; EPHB3; EPHB4; EPHB6; ERBB2; ERBB3; ERBB4.
What all share (details): concentration: 1 μM, replicates: in singlicate; n = 1
The test system of another assay is T1, ERK1.
T1 construct: gene MAPK3

The test system of a further assay is T2, ERK2.
T2 construct: gene MAPK1

In the next assay the test system is T3, ERK3.
T3 construct: gene MAPK6

A further assay concerns T4, ERK4.
T4 construct: gene MAPK4

For the next assay, the system named is T5, ERK5.
T5 construct: gene MAPK7
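Note: KINOMEscan kinase panel screen.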

As for `COc1cccc(C2=C(Nc3cc(Cl)c(O)c(Cl)c3)C(=O)NC2=O)c1` [SB-390767], the “%Inh” value in the assay with EPHA2 was determined as 19%; with EPHA3, 0%; in the assay on EPHA4, 28%; in the assay on EPHA5, 0%; in the assay on EPHA6, 30%; in the assay with EPHA7 it was 9%. The “%Inh” value with EPHA8 is given as 17%; in the assay on EPHB1, 11%; with EPHB2, 0%; in the assay with EPHB3 it was 26%; in the assay on EPHB4, 18%; with EPHB6 it was 46%. Moreover, the “%Inh” value in the assay on ERBB2 was found to be 0%; with ERBB3, 3%; with ERBB4, 4%; in the assay with ERK1, 0%; in the assay with ERK2, 0%; in the assay with ERK3 it was 0%. The “%Inh” value with ERK4 and in the assay with ERK5 was 0% each time.

Regarding `Nc1ncnc2occ(-c3ccc4c(c3)CCN4C(=O)Cc3cc(F)ccc3F)c12` [GSK2645446], the “%Inh” value was found to be 0% in the assay on EPHA2; 12% with EPHA3; 0% in the assay with EPHA4; 0% in the assay on EPHA5; 0% with EPHA6; 0% in the assay on EPHA7. For the same compound, the “%Inh” value in the assay with EPHA8 worked out at 0%; with EPHB1 it was 0%; in the assay on EPHB2, 6%; in the assay with EPHB3, 0%; in the assay with EPHB4, 6%; in the assay on EPHB6, 87%. The “%Inh” value was found to be 30% in the assay on ERBB2; 11% in the assay on ERBB3; 0% in the assay on ERBB4; 0% in the assay with ERK1; 0% in the assay on ERK2; 21% in the assay on ERK3. In addition, the “%Inh” value with ERK4 and in the assay on ERK5 was 0% each time.

For `Cc1cccc2c(-c3ccncn3)c(-c3ccc(F)cc3)nn12` [GW515532], the “%Inh” value in the assay with EPHA2 was determined as 0%; in the assay with EPHA3, 0%; in the assay on EPHA4 it was 2%; with EPHA5 it was 0%; in the assay on EPHA6, 21%; in the assay with EPHA7 it was 0%. Besides, the “%Inh” value was found to be 13% with EPHA8; 1% in the assay with EPHB1; 0% in the assay on EPHB2; 2% in the assay on EPHB3; 2% in the assay with EPHB4; 21% with EPHB6. Further, the “%Inh” value in the assay on ERBB2, in the assay with ERBB3, with ERBB4, in the assay on ERK1, in the assay on ERK2 and with ERK3 was 0% in each case. The entries for the “%Inh” value in the assay with ERK4 and in the assay on ERK5 were 1% and 0%, respectively.

On to `CCc1ccc(-c2ccc3c(c2)-c2n[nH]cc2S(=O)(=O)N3C)cc1`, for which the “%Inh” value amounted to 2% in the assay on EPHA2; 0% in the assay on EPHA3; 0% in the assay on EPHA4; 5% in the assay on EPHA5; 0% in the assay with EPHA6; 0% with EPHA7. The “%Inh” value with EPHA8 is recorded as 0%; in the assay with EPHB1, 0%; in the assay with EPHB2 it was 10%; in the assay on EPHB3, 0%; in the assay with EPHB4, 8%; in the assay on EPHB6, 0%. Besides, the “%Inh” value is given as 40% with ERBB2; 15% with ERBB3; 0% in the assay on ERBB4; 0% in the assay with ERK1; 7% in the assay on ERK2; 0% in the assay on ERK3. In addition, the entries for the “%Inh” value in the assay on ERK4 and in the assay with ERK5 were 0% and 5%, respectively.

In the case of `Cn1cnc2c(N)ncnc21` [SKF-97623], the “%Inh” value in the assay with EPHA2 amounted to 0%; in the assay on EPHA3 it was 0%; in the assay with EPHA4, 0%; in the assay on EPHA5, 9%; in the assay with EPHA6, 0%; in the assay with EPHA7 it was 0%. Also, the “%Inh” value in the assay on EPHA8 came to 0%; in the assay on EPHB1 it was 0%; in the assay with EPHB2, 0%; with EPHB3 it was 0%; with EPHB4 it was 52%; in the assay on EPHB6, 0%. Moreover, the “%Inh” value in the assay with ERBB2 turned out to be 35%; in the assay with ERBB3, 0%; with ERBB4 it was 39%; in the assay on ERK1 it was 77%; in the assay with ERK2 it was 0%; with ERK3, 0%. Moreover, the “%Inh” value in the assay on ERK4 and in the assay on ERK5 was 0% in each case.

For `Cn1cncc1-c1cc2c(Nc3ccc(OCc4ccccc4)cc3)ncnc2cn1` [GW281179], the “%Inh” value is reported as 13% with EPHA2; 0% in the assay on EPHA3; 6% in the assay with EPHA4; 0% in the assay on EPHA5; 14% in the assay with EPHA6; 9% with EPHA7. In addition, the “%Inh” value is given as 11% with EPHA8; 21% in the assay with EPHB1; 0% in the assay with EPHB2; 25% in the assay with EPHB3; 17% in the assay with EPHB4; 21% in the assay on EPHB6. Besides, the “%Inh” value turned out to be 99.6% with ERBB2; 75% in the assay on ERBB3; 70% with ERBB4; 0% in the assay on ERK1; 0% with ERK2; 0% in the assay on ERK3. In addition, the “%Inh” value with ERK4 and in the assay with ERK5 was 0% each time.

Consider `O=C1NC(=O)C(c2ccc(Cl)cc2)=C1Nc1ccc(O)cc1` [SB-340867], for which the “%Inh” value was 0% in the assay on EPHA2; 0% in the assay on EPHA3; 3% with EPHA4; 0% with EPHA5; 12% in the assay on EPHA6; 0% in the assay with EPHA7. Further, the “%Inh” value in the assay on EPHA8 was 6%; with EPHB1, 0%; in the assay on EPHB2, 0%; with EPHB3 it was 0%; in the assay on EPHB4, 0%; in the assay with EPHB6, 0%. Besides, the “%Inh” value in the assay on ERBB2 is reported as 0%; in the assay on ERBB3, 0%; with ERBB4, 26%; in the assay with ERK1 it was 0%; in the assay with ERK2, 0%; in the assay with ERK3 it was 0%. Also, the “%Inh” value in the assay on ERK4 and with ERK5 was 0% each time.
